# According to ChEMBL document CHEMBL3988442, “University of Dundee, Small-Polar-MMV Screening Library” (2021):
# For part of these data: Measured potencies and affinities stand elsewhere.
# Key:
# Design in all cases: scale not given: direction of the effect not stated beside the values
# [1] = target: Protein translocase subunit SecA (Escherichia coli (strain K12)) (UniProt P10408); assay: Assay to Identify E. coli SecA ATPase Inhibitors; format: functional; settings: 30 µM
# [2] = target: T1, Ubiquitin-activating enzyme e1, putative (Leishmania donovani (strain BPK282A1)) (UniProt E9BSI1); assay: Leishmania donovani Ubiquitin Activating Enzyme (LdE1); format: functional; settings: 30 µM
# T1 sequence (whole entry): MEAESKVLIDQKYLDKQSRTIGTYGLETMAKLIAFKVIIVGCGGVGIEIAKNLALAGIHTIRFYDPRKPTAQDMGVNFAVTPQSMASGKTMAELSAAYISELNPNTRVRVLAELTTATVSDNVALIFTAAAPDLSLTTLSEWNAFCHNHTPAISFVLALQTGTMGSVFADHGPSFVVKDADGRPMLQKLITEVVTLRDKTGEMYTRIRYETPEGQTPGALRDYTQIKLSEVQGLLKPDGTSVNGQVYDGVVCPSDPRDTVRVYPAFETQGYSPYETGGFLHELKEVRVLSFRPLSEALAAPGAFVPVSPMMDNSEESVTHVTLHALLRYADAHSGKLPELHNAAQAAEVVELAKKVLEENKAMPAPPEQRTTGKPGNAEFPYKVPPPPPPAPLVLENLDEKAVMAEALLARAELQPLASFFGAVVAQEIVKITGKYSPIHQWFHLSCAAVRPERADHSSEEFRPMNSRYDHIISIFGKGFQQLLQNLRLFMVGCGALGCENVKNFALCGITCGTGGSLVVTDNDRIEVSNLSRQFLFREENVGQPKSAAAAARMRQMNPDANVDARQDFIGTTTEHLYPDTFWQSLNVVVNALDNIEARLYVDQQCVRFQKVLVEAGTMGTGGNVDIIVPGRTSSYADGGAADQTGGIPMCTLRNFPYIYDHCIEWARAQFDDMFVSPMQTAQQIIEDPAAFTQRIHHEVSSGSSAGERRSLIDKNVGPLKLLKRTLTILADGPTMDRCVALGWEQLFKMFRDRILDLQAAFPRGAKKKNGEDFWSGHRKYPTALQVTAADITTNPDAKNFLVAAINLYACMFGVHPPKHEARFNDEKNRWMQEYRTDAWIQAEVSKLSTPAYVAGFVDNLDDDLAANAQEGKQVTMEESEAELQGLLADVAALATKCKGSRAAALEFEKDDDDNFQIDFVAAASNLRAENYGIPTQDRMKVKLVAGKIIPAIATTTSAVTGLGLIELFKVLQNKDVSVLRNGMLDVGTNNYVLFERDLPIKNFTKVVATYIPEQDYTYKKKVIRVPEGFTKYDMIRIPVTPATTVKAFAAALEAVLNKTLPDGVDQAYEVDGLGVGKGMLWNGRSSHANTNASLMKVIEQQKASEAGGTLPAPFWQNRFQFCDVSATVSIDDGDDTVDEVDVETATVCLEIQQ
# [3] = target: T2, Aspartate--tRNA(Asp/Asn) ligase (Mycobacterium tuberculosis (strain ATCC 25618 / H37Rv)) (UniProt P9WFW3); assay: Assay for Asp RNA synthetase-1 from Mycobacterium tuberculosis; format: functional; settings: 30 µM; further: in the data most compounds retested in dose-response had high values
# T2 sequence (whole entry): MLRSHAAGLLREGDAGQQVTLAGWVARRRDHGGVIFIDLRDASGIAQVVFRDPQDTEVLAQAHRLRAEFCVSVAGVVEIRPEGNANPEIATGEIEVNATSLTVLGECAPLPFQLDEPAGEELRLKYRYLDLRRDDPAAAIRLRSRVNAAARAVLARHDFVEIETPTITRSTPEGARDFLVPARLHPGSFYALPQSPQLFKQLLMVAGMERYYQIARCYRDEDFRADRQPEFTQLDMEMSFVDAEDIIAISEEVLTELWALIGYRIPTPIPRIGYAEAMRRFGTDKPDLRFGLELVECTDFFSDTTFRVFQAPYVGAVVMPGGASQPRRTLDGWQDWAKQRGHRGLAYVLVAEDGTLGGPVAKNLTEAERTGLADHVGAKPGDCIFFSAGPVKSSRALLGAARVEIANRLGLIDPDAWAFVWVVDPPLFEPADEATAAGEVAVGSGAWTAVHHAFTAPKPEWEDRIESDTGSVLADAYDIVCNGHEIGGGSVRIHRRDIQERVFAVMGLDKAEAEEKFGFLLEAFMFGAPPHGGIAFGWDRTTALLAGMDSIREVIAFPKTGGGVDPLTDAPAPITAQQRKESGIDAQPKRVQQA
# [4] = target: AMP-activated protein kinase, AMPK (Homo sapiens) (UniProt P54646+O43741+P54619+Q9UGJ0+Q9Y478+Q13131+Q9UGI9); assay: AMP-dependent Kinase enzyme assay. An in vitro enzyme assay that detects ADP turnover that is directly proportional to AMPK activity. This uses naive AMPK that is activated during the assay with MK-8722; format: functional; settings: 30 µM
# [5] = target: Sialic acid-binding Ig-like lectin 9 (Homo sapiens) (UniProt Q9Y336); assay: Hs-Siglec9 ALPHAscreen SOP 20170721; settings: 10 µM
# Trypanosoma cruzi = assay: Trypanosoma cruzi phosphomannomutase and mannose-1-phosphate guanylyltransferase assay; format: functional; settings: 10 µM
# [6] = target: T3, Arginase-2, mitochondrial (Homo sapiens) (UniProt P78540); assay: in vitro enzyme assay to detect the production of urea directly proportional to the activity of Arginase II; format: functional; settings: 33.3 µM; further: in the data most compounds retested in dose-response had high values
# T3 sequence (whole entry): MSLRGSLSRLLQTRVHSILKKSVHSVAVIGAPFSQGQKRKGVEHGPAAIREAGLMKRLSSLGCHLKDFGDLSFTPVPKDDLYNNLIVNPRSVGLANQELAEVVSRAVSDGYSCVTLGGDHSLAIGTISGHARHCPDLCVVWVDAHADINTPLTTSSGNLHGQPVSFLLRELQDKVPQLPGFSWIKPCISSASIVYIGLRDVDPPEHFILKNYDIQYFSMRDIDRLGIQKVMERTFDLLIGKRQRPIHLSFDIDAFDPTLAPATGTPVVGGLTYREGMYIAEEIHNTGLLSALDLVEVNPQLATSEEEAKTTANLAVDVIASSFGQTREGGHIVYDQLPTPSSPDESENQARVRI
# [7] = target: T4, Proteasome subunit beta (Trypanosoma cruzi) (UniProt O96673); assay: Trypanosoma cruzi proteasome chymotrypsin-like activity (TcProtChymo) assay.; further: in the data most compounds retested in dose-response had high values; format: functional; settings: 9.37 µM
# T4 sequence (whole entry): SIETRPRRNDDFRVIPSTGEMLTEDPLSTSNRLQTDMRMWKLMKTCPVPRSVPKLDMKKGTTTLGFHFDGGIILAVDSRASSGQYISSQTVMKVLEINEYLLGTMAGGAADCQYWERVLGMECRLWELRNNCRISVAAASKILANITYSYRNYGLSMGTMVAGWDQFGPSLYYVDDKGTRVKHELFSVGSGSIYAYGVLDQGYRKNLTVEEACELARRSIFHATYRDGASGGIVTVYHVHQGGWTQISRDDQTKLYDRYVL
# Homo sapiens = species: Homo sapiens; assay: To identify inhibition of the IFN signalling (Jak-Stat) pathway via expression of an eGFP reporter gene under the control of an IFN-stimulated response element (ISRE) containing MxA promoter.; format: functional; settings: 30 µM
# [8] = target: Shiga toxin 2 (Escherichia coli O157:H7) (UniProt P09385+P09386); assay: E. coli 0.157:H7 Shiga Toxin SOP - stx2 screening assay; format: functional; settings: 30 µM
# [9] = target: T5, Tyrosyl-tRNA synthetase, putative (Trypanosoma cruzi (strain CL Brener)) (UniProt Q4DSP6); assay: Trypanosoma cruzi tyrosyl tRNA synthetase (TcYRS) _High Tyrosine SOP; format: functional; settings: 30 µM; further: in the data most compounds retested in dose-response had high values
# T5 sequence (whole entry): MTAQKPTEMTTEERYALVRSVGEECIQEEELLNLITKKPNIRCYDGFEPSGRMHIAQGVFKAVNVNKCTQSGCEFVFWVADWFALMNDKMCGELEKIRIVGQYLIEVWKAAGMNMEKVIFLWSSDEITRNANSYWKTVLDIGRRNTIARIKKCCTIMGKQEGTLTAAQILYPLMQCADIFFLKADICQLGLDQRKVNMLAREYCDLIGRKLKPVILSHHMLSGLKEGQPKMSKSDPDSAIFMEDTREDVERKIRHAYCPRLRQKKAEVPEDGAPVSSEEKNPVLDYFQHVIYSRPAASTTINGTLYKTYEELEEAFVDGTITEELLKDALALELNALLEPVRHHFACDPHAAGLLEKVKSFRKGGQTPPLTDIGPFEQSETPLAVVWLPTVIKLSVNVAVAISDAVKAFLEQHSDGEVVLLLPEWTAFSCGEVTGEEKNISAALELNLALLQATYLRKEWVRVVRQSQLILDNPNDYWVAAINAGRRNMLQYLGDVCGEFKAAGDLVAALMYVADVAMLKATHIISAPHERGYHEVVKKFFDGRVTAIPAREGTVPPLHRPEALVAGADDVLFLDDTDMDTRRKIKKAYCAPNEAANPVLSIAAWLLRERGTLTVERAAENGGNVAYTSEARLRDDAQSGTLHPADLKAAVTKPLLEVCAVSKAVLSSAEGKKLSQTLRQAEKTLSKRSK
# [10] = target: T5, Tyrosyl-tRNA synthetase, putative (Trypanosoma cruzi (strain CL Brener)); assay: Trypanosoma cruzi tyrosyl tRNA synthetase (TcYRS) SOP; format: functional; settings: 30 µM
# [11] = target: Chromo domain-containing protein 1 (Saccharomyces cerevisiae (strain ATCC 204508 / S288c) (Baker's yeast)) (UniProt P32657); assay: ScCHD-1 Enzyme Inhibition Assay; format: functional; settings: 30 µM; further: in the data most compounds retested in dose-response had high values
# Chain of Chromo domain-containing protein 1 (Saccharomyces cerevisiae (strain ATCC 204508 / S288c) (Baker's yeast)) (P32657 whole entry, the tested form may be a part): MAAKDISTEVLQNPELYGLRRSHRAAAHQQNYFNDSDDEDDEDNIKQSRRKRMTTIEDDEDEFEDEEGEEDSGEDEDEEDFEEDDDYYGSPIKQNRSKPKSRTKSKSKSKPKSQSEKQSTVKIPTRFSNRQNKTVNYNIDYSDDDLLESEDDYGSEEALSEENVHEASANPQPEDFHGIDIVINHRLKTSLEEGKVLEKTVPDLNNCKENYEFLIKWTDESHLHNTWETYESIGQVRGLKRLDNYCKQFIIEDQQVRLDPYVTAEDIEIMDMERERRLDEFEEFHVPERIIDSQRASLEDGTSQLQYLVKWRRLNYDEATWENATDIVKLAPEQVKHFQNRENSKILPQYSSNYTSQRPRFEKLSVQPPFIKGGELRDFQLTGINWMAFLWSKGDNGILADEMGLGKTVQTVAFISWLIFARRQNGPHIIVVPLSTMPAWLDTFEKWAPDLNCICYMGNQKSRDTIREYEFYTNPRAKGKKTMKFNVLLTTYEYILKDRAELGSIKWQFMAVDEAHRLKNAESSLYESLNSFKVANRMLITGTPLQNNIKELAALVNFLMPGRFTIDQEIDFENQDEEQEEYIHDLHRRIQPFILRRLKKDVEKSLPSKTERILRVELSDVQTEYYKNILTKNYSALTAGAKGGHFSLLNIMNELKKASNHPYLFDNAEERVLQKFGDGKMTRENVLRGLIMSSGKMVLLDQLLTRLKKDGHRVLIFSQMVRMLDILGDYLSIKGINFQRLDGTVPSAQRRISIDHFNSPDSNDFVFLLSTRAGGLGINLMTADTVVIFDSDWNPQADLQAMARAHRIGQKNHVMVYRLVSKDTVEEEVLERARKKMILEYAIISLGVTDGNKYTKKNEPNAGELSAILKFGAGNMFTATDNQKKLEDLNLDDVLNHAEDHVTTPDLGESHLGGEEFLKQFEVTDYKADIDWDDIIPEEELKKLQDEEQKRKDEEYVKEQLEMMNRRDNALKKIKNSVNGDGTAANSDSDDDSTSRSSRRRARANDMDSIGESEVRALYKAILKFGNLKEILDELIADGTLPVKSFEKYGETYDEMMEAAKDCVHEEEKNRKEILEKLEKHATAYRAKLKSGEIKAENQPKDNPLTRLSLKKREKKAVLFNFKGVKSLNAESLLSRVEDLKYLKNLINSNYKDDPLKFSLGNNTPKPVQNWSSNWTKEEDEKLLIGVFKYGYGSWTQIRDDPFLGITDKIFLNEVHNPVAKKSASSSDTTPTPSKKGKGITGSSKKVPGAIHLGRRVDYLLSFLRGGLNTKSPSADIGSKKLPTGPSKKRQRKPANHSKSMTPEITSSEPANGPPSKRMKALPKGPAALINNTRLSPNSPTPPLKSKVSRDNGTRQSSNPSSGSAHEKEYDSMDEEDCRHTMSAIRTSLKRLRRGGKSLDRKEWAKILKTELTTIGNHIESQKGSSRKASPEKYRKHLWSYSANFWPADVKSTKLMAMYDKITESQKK
# Chain of Sialic acid-binding Ig-like lectin 9 (Homo sapiens) (Q9Y336 whole entry): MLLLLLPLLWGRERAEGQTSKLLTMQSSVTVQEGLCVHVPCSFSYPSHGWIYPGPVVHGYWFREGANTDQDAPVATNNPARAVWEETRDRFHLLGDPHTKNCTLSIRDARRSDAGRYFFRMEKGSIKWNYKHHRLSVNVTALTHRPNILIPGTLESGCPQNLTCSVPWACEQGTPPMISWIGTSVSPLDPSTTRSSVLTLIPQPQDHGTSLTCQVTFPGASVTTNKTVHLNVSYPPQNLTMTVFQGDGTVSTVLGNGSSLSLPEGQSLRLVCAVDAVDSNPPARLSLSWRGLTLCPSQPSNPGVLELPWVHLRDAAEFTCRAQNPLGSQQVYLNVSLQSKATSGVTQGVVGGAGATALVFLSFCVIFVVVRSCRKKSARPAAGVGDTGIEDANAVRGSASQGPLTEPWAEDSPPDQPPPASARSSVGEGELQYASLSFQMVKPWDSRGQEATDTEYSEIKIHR
# Chain of Protein translocase subunit SecA (Escherichia coli (strain K12)) (P10408 whole entry): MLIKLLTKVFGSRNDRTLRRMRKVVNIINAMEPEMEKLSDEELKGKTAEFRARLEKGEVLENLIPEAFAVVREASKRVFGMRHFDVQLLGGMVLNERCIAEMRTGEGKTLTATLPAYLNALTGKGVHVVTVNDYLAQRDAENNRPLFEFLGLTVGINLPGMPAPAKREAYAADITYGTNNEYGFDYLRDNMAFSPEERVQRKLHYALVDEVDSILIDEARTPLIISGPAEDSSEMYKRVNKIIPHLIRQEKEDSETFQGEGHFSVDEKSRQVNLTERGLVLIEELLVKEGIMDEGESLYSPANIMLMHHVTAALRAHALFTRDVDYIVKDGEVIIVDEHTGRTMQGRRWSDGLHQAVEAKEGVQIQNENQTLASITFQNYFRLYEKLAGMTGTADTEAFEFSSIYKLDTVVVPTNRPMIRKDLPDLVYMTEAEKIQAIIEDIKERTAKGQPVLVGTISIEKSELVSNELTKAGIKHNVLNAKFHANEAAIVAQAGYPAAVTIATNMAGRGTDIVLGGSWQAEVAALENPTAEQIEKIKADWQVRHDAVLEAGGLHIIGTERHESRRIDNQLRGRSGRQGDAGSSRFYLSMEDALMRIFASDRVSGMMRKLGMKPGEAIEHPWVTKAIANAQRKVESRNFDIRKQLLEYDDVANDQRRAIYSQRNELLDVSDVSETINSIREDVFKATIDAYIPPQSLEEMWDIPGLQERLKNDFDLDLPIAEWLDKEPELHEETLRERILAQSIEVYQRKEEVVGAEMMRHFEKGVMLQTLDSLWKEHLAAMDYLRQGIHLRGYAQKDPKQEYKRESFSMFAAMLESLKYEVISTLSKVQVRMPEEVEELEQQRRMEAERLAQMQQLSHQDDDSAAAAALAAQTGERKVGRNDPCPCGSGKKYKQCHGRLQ
smiles,measurement,setting,value
Cc1c(CC(=O)N2CCN(CC(F)(F)F)CC2)nnn1-c1ccccc1,Percent Effect,[1],-3.34%
same,Percent Effect,[2],10.4%
same,Percent Effect,[3],12.8%
same,Percent Effect,[4],-2.43%
same,Percent Effect,[5],2.86%
same,Percent Effect,Trypanosoma cruzi,-2.65%
same,Percent Effect,[6],2.76%
same,Percent Effect,[7],10.8%
same,Percent Effect,Homo sapiens,11.9%
same,Percent Effect,[8],-45.5%
same,Percent Effect,[9],4.3%
same,Percent Effect,[10],8.64%
same,Percent Effect,[11],-1.92%
CO[C@@H]1CC[C@H]2[C@H]1OCCN2CC1CCOCC1,Percent Effect,[1],-7.48%
same,Percent Effect,[2],13.5%
same,Percent Effect,[3],-1.82%
same,Percent Effect,[4],-2.63%
same,Percent Effect,[5],10.8%
same,Percent Effect,Trypanosoma cruzi,3.91%
same,Percent Effect,[6],3.33%
same,Percent Effect,[7],8.88%
same,Percent Effect,Homo sapiens,1.72%
same,Percent Effect,[8],9.96%
same,Percent Effect,[9],4.95%
same,Percent Effect,[10],13.4%
same,Percent Effect,[11],-4.03%
Cc1nc(NCC2CC2)nc2c1COCC21CCN(C)C1 (configuration not stated),Percent Effect,[1],-1.26%
same,Percent Effect,[2],18.7%
same,Percent Effect,[3],-1.49%
same,Percent Effect,[4],0.667%
same,Percent Effect,[5],-4.41%
same,Percent Effect,Trypanosoma cruzi,2.17%
same,Percent Effect,[6],46.4%
same,Percent Effect,[7],19.1%
same,Percent Effect,Homo sapiens,2.6%
same,Percent Effect,[8],2.88%
same,Percent Effect,[9],4.25%
same,Percent Effect,[10],16.7%
same,Percent Effect,[11],-6.2%
CN(C)c1nccc(N2CCO[C@H]3CN(Cc4ccsc4)C[C@H]32)n1,Percent Effect,[1],-0.682%
same,Percent Effect,[2],8.22%
same,Percent Effect,[3],-1.5%
same,Percent Effect,[4],2.33%
same,Percent Effect,[5],8.35%
same,Percent Effect,Trypanosoma cruzi,1.59%
same,Percent Effect,[6],-0.399%
same,Percent Effect,[7],19.9%
same,Percent Effect,Homo sapiens,2.38%
same,Percent Effect,[8],-97.8%
same,Percent Effect,[9],8.33%
same,Percent Effect,[10],13.6%
same,Percent Effect,[11],-5.92%
O=C(N[C@H]1CN[C@H]2CCCO[C@H]21)c1cccnc1,Percent Effect,[1],1.71%
same,Percent Effect,[2],16.4%
same,Percent Effect,[3],-0.775%
same,Percent Effect,[4],-3.57%
same,Percent Effect,[5],7.91%
same,Percent Effect,Trypanosoma cruzi,5.36%
same,Percent Effect,[6],-2.4%
same,Percent Effect,[7],9.33%
same,Percent Effect,Homo sapiens,8.46%
same,Percent Effect,[8],-2.82%
same,Percent Effect,[9],8.33%
same,Percent Effect,[10],11.1%
same,Percent Effect,[11],-3%
CN(C)c1ncc2c(n1)C1(CCN(Cc3ccccc3)C1)COC2 (configuration not stated),Percent Effect,[1],-2.14%
same,Percent Effect,[2],-5.48%
same,Percent Effect,[3],-5.72%
same,Percent Effect,[4],3.1%
same,Percent Effect,[5],1.95%
same,Percent Effect,Trypanosoma cruzi,2.78%
same,Percent Effect,[6],1.2%
same,Percent Effect,[7],10.9%
same,Percent Effect,Homo sapiens,-0.512%
same,Percent Effect,[8],-67%
same,Percent Effect,[9],5.21%
same,Percent Effect,[10],3.7%
same,Percent Effect,[11],-6.91%
COc1cc(CNCC(O)c2ccc(F)c(F)c2)cc2c1OCO2 (configuration not stated),Percent Effect,[1],-2.52%
same,Percent Effect,[2],13.5%
same,Percent Effect,[3],1.66%
same,Percent Effect,[4],1.05%
same,Percent Effect,[5],3.77%
same,Percent Effect,Trypanosoma cruzi,-6.41%
same,Percent Effect,[6],0.185%
same,Percent Effect,[7],18.1%
same,Percent Effect,Homo sapiens,17.8%
same,Percent Effect,[8],-9.43%
same,Percent Effect,[9],7.92%
same,Percent Effect,[10],13.4%
same,Percent Effect,[11],-5.65%
CCc1nc(CNC(C)Cn2cccn2)cs1 (configuration not stated),Percent Effect,[1],-1.58%
same,Percent Effect,[2],13.5%
same,Percent Effect,[3],5.32%
same,Percent Effect,[4],-19.1%
same,Percent Effect,[5],12.1%
same,Percent Effect,Trypanosoma cruzi,2.36%
same,Percent Effect,[6],-12%
same,Percent Effect,[7],9.73%
same,Percent Effect,Homo sapiens,14.4%
same,Percent Effect,[8],9.22%
same,Percent Effect,[9],12.3%
same,Percent Effect,[10],30.9%
same,Percent Effect,[11],-13.1%
CN(Cc1cccnc1)[C@@H]1CN(CC2CC2)[C@@H]2CCCO[C@H]12,Percent Effect,[1],-1.86%
same,Percent Effect,[2],2.67%
same,Percent Effect,[3],3.49%
same,Percent Effect,[4],2.59%
same,Percent Effect,[5],2.23%
same,Percent Effect,Trypanosoma cruzi,-4.05%
same,Percent Effect,[6],-57.2%
same,Percent Effect,[7],3.42%
same,Percent Effect,Homo sapiens,-1.28%
same,Percent Effect,[8],-18%
same,Percent Effect,[9],2.08%
same,Percent Effect,[10],5%
same,Percent Effect,[11],-8.32%
